About 14,000 (4.5%) of roughly 310,000 compounds showed an effect of 50% or more. Effects have a minus sign here. The sample holds strong results, similar compounds and a random draw of the others, so the mix is not that of the screen.
Molecular target: human ether-à-go-go-related gene (hERG) potassium channel (human, UniProt Q12809)
Assay: primary screen, population patch clamp on CHO cells stably expressing hERG; higher = less effect of the substance
Experimental: Briefly, Chinese hamster ovary (CHO) cells stably expressing the hERG channel were dislodged from tissue culture flasks and dispensed into PPC plates. […] During the recording, background leak currents were estimated by a 100 ms step to -80 mV from an initial holding potential of -70 mV and subtracted from the subsequent current measurement. The campaign was conducted in two phases using slight differences in recording protocol. In the first phase, the initial voltage pulse used a 100 ms step to -30 mV from a holding potential of -70 mV, a 2 s conditioning step to +25 mV, and a 2 s test step to -30 mV. During the second phase of the screen, the potential during the conditioning step was raised to +45 mV. In both phases of the campaign, a secondary voltage pulse was applied using the same parameters as the second phase initial pulse. The initial and secondary pulses were applied in the absence of compound, and upon application of 1 μM and 10 μM test concentrations. […]
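Further: peak tail current of the secondary pulse compared with the same well before compound.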

human ether-à-go-go-related gene (hERG) potassium channel, sequence (Q12809 whole entry, looked up): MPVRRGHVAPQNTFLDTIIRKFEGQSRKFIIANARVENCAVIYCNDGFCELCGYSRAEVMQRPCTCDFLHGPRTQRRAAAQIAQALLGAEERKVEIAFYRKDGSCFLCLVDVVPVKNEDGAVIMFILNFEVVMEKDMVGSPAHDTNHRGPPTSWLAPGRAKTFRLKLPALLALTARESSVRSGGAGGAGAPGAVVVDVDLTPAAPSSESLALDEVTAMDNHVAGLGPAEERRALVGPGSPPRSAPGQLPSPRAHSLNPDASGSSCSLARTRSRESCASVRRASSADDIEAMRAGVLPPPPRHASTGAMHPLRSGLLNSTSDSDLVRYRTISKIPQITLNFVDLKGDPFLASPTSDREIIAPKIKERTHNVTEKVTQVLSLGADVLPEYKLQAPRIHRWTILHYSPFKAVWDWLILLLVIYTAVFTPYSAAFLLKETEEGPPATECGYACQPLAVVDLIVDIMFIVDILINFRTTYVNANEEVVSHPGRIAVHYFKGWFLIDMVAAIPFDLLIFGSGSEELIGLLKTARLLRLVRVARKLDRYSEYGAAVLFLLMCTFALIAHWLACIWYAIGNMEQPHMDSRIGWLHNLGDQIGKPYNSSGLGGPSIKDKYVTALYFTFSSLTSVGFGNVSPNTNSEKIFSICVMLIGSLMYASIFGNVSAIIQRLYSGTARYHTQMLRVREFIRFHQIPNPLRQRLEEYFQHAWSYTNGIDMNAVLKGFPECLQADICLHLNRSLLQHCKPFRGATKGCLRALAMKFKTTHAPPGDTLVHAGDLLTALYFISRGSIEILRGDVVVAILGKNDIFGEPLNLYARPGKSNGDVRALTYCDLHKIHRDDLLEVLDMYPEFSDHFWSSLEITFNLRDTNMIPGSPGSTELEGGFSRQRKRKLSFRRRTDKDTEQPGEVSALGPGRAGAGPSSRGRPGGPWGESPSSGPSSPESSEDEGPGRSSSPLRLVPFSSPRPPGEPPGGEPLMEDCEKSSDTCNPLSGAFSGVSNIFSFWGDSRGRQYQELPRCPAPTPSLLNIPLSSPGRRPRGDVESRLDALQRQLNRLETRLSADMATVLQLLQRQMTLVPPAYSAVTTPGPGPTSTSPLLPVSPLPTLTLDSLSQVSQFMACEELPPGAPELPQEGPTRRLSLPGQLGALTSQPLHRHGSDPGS

SMILES | hERG current change (%, negative = inhibition) at 10uM
Cc1ccccc1SCC(=O)Nc1cc(C(F)(F)F)ccc1N1CCOCC1 | -1.77%
COCCN1CC(CNC(=O)c2cc(COc3ccc(C)c(C)c3)on2)CC1=O (centres unmarked) | -20.8%
O=C(COC(=O)c1ccccc1O)Nc1cc([N+](=O)[O-])ccc1Cl | -21.5%
COc1cccc(NC(=O)c2cnsn2)c1 | 3.19%
CNC.Cc1cccn2c(NCC3CCCO3)c(C(C)C)nc12.Cl (centres unmarked) | -12.7%
O=C(NCc1ccco1)c1ccc(Cn2cc([N+](=O)[O-])cn2)o1 | -10.3%
COc1cccc(COc2ccc3c(C)c(Cc4ccccc4)c(=O)oc3c2)c1 | 6.98%
O=C(O)CSc1sc(=S)sc1SCC(=O)O | 13.7%
CN(C)CCCN(Cc1ccccc1)C(=S)Nc1ccc(SC(F)F)cc1 | -75.1%
Cc1cc(C(=O)N/N=C/c2c[nH]c3ccccc23)c(C)o1 | -27.4%
COc1cc(NC(=O)CN2CCN(c3ccccc3F)CC2)cc(OC)c1 | -10.2%
CCOC(=O)c1cnc2ccccc2c1Nc1ccc(C(=O)O)cc1.Cl | 17.9%
CCNc1nn2ccccc2c1/C=C(\C#N)C(=O)OCC | -4.06%
CC(C)c1ccc(N(C)C(=O)Cc2c(C(=O)O)n(C)c3ccccc23)cc1 | 0.167%
CCOC(=O)C1(CCCc2ccccc2)CCN(Cc2cn(CC)nc2C)CC1 | -74.1%
COC(=O)c1cc(COC(=O)c2cccnc2SC)oc1C | -5.24%
C/C(=N/NC(=O)CNC(=O)Cc1ccc(Cl)cc1)c1ccco1 | 4.04%
Cc1ccc(C(=O)Nc2cccc(S(=O)(=O)N3CCOCC3)c2)cc1[N+](=O)[O-] | 24.5%
COCCN(CC(=O)NCc1ccccc1)C(=O)CCC(=O)Nc1ccccn1 | 4.54%
COc1ccc(/C=C/CN2CCN(Cc3ccc(F)cc3)C(CCO)C2)cc1 (centres unmarked) | -58.5%
CCN(C(=O)CN1CCOCC1)c1c(N)n(Cc2ccccc2)c(=O)[nH]c1=O | 22.2%
Cc1ccc2cc3cc(C(=O)NCCCN4CCCCCC4)oc3nc2c1 | -50.6%

SMILES | hERG current change (%, negative = inhibition) at 10uM
O=S(=O)(Nc1ccccc1O)c1cccc2cccnc12 | 8.14%
O=C(CCn1c(=O)c2ccccc2n(Cc2ccccc2)c1=O)NCc1ccc2c(c1)OCO2 | -4.33%
CN(C(=O)COc1cc(=O)n(C)c2ccccc12)c1ccc(Cl)cc1 | -29.2%
CCOC(=O)c1nc(Nc2cc(Cl)ccc2OC)c2ccccc2n1 | 6.83%
CC(C(N)=O)N1CC(c2ccc(Cl)cc2)CC1=O (centres unmarked) | -10.8%
COc1cc2c(cc1NC(=O)CCC(=O)O)oc1ccccc12 | 18.5%
O=C(CSc1nc2ccccc2c(=O)n1Cc1ccco1)NCc1ccccc1 | -29.3%
O=C(NCCCN1CCC(Cc2ccccc2)CC1)C1CC(=O)N(C2CCCC2)C1 (centres unmarked) | -34.8%
CCOC(=O)N1CCC(NS(=O)(=O)c2ccc3c(c2)oc(=O)n3C)CC1 | 1.74%
COc1ccccc1OCC(=O)N1CCCC(N2CCN(c3ccc(F)cc3)CC2)C1 (centres unmarked) | -52.9%
CSc1ccc(/C=N/NC(=O)c2sccc2C)cc1 | 15.4%
CCCC(=O)c1ccc(N2CCN(C(=O)c3ccc(Br)cc3)CC2)c(F)c1 | 2.35%
CC(=O)Nc1cc(C(=O)O)ccc1S(=O)(=O)c1ccc(C)cc1 | 6.18%
O=C(CN1CCCC1)Nc1ccc(OCc2ccccc2)cc1 | -54.1%
Cc1cc(C)n(C(C)CC(=O)Nc2ccc3c(c2)OCO3)n1 (centres unmarked) | 10.2%
Cc1cc(S(=O)(=O)N2CCCC2)ccc1OCC(=O)NCc1ccccn1 | 4.98%
COc1cc(NC(=O)C2CC(c3cccc(Br)c3)=NO2)cc(OC)c1OC (centres unmarked) | -11.6%
CCCCc1c(C)nn(-c2nnc3c4ccccc4n(C)c3n2)c1C | -4.7%
COc1ccc(Cn2c(C)c(C)c(C#N)c2NC(=O)Nc2ccc(F)cc2)cc1 | -3.49%
CC1CN(S(=O)(=O)c2ccc(C(=O)N(CCCN(C)C)c3nc4cc5c(cc4s3)OCCO5)cc2)CC(C)O1.Cl (centres unmarked) | -28.8%
CCN(CC)CCC(c1ccc(OC)cc1)c1c(O)cc(OC)cc1OC (centres unmarked) | -66.4%
Cc1cc(C)cc(C(=O)NC(CC(N)=O)c2ccc(NCCN3CCCC3)c([N+](=O)[O-])c2)c1 (centres unmarked) | 10.5%

SMILES | hERG current change (%, negative = inhibition) at 10uM
O=C(c1ccc(Cn2cc(Cl)cn2)cc1)N1CCN(c2ccccc2)CC1 | -58.4%
Cc1cc(NC(=O)CSc2nc(C3CCCCC3)nc3ccccc23)no1 | 18.9%
CCCN(CCC)CCCNC(=O)c1cc2c(-c3ccc(OC)c(OC)c3)nn(C)c2s1 | -6.94%
COc1cccc(N2CCN(C3CC(=O)N(c4ccc(Cl)c(Cl)c4)C3=O)CC2)c1 (centres unmarked) | -0.0262%
O=C1c2cccc3c(N4CCCCC4)ccc(c23)C(=O)N1c1cccc(O)c1 | 32.6%
CC(Oc1ccc2c3c(c(=O)oc2c1)CCCC3)C(=O)NCC(O)c1ccccc1 (centres unmarked) | 16.8%
CNC(CC(C)C)C(=O)NC1C(=O)NC(CC(N)=O)C(=O)NC2C(=O)NC3C(=O)NC(C(=O)NC(C(=O)O)c4cc(O)cc(O)c4-c4cc3ccc4O)C(O)c3ccc(c(Cl)c3)Oc3cc2cc(c3OC2OC(CO)C(O)C(O)C2OC2C[C@](C)(N)C(O)C(C)O2)Oc2ccc(cc2Cl)C1O (some centres unmarked) | 9.61%
C=CCn1c(SCc2c(C(=O)OC)sc(N)c2C(=O)OC)nnc1-c1ccc(Cl)cc1 | -58.1%
CS(=O)(=O)O.Cc1ccc(N(CC2=NCCN2)c2cccc(O)c2)cc1 | -51.2%
COc1cc(C(=O)NCCCN2CCCC2=O)cc(Br)c1OCc1ccccc1 | -50.7%
COc1ccc(CNC(=O)CN(Cc2cccs2)C(=O)CCC(=O)Nc2ccccn2)cc1 | -41.1%
COc1ccc(OCCCCN2CCC(C)CC2)cc1.O=C(O)C(=O)O | -29%
CCN(CC)CCn1c(=S)[nH]c2cc3c(cc2c1=O)OCO3 | -24.2%
C=CCN(c1ccccc1)S(=O)(=O)c1cccc(C(=O)NCC(c2cccs2)N2CCOCC2)c1 (centres unmarked) | -18.7%
COCCOCC(O)CN1CCN(c2ccc(C)cc2)CC1.O=C(O)C(=O)O (centres unmarked) | -11.2%
CCOC(=O)c1c(NC(NC(=O)C(C)C)C(Cl)(Cl)Cl)sc2c1CCC2 (centres unmarked) | 11%
CC(=O)N1CCC2(CC1)CC(=O)c1cc(OCC(=O)N3CCCC3)ccc1O2 | 9.03%
O=C(CNC(=O)c1ccccc1F)OCc1nc2ccccc2s1 | 20.6%
Br.COc1ccccc1OCC(=O)NN1Cc2ccccc2C1=N | 1.99%
Cc1ncc(CN2CCCC(C(=O)c3ccc(C(C)(C)C)cc3)C2)s1 (centres unmarked) | -72.8%
N#Cc1ccc(-c2ccccc2)nc1Sc1ccc(F)cc1 | 13.2%
CN(C)c1ccnc2sc3c(=O)n(Cc4ccccc4)cnc3c12 | -51%

SMILES | hERG current change (%, negative = inhibition) at 10uM
COc1ccc(N2CCN(c3c(S(=O)(=O)c4ccccc4)cnc4ccc(OC)cc34)CC2)cc1 | -17.7%
COCCCNCC(O)COc1ccccc1F (centres unmarked) | 5.58%
C#Cc1ccc(CN2CCN(CCc3ccccc3)C(CCO)C2)cc1 (centres unmarked) | -58.8%
Cc1ccc(C(=O)Nc2cccc(C(=O)O)c2)cc1 | 14.4%
CN(C)C(=O)Oc1ccc(OCc2n(C)c3ccccc3[n+]2C)cc1.[Cl-] | 5.79%
CCNC(=S)NNC(=O)Cn1c(=O)c2c(ncn2CCOC)n(Cc2ccccc2)c1=O | 15.3%
COc1ccc(-c2cn(Cc3cccc(OC)c3)nn2)cc1 | -0.524%
CC(NC(=O)C1CCN(S(=O)(=O)N2CCC3(CC2)OCCO3)CC1)c1ccccc1 (centres unmarked) | 20.9%
Cc1ccc2nc3c(nc2c1C)C(O)=C3O | 6.68%
Clc1cccc(CN2CCc3c([nH]c4ccccc34)C2)c1 | -31.9%
CN(C)S(=O)(=O)c1cccc(NC(=O)COc2ccc3ccccc3c2)c1 | -7.08%
Cc1ccc(OCCn2c(=O)n(C)c3ccccc32)cc1 | -1.88%
O=C1NC(=S)N(c2ccc(Cl)cc2)C(=O)/C1=C/N1CCN(C(=O)c2ccco2)CC1 | 7.25%
CC(O/N=C/c1ccccc1OC(F)F)C(=O)Nc1cccc(S(=O)(=O)N2CCOCC2)c1 (centres unmarked) | -33.9%
CC1(C)c2ccccc2N2CC(=O)NC21/C=C/c1ccco1 (centres unmarked) | 2.9%
CCCCn1c(NC(=O)c2ccc(Br)o2)c(C(=O)OCC)c2nc3ccccc3nc21 | -53.8%
CCCC1C(C(=O)OCC)=C(C)NC(C)=C1C(=O)OCC | 10.7%
Cc1ccc(OP(=O)(O)Oc2ccc(C)cc2)cc1 | 2.09%
COc1ccc(OC)c(N2C(=O)NC(=O)C3(Cc4cc(C)ccc4N(C)C3)C2=O)c1 (centres unmarked) | -5.52%
CCn1c(Cc2ccccc2)nnc1SCc1ccc([N+](=O)[O-])cc1 | -57.1%
